Where “and” joins values, the source holds several entries; their conditions need not be identical. Equal entries are not always repeated.
Legend:
Assay in all cases: growth inhibition (% activity, log2 RLU normalised to DMSO / staurosporine); higher = more growth inhibition
Details in all cases: 33 µM
DIPGX29 = tested on: DIPGX29 (H3.3 K27M diffuse intrinsic pontine glioma line)
Outline: (§1)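 Cells (pHGG lines and H9-derived neural stem cells) were plated on Geltrex-coated 384-well plates and exposed to approved drugs at a single final concentration of about 33 μM, in triplicate, for 7 days at 37 °C, 5% CO2. Log2-transformed CellTiter-Glo luminescence was normalised per plate to % activity between solvent and positive control wells, and the growth-inhibition value is the median over replicates.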

DIPGX37 = tested on: DIPGX37 (H3.3 K27M diffuse intrinsic pontine glioma line)
Outline: as §1

DIPGX7 = tested on: DIPGX7 (H3.3 K27M diffuse intrinsic pontine glioma line)
Outline: as §1

DIPGX9 = tested on: DIPGX9 (diffuse intrinsic pontine glioma line)
Outline: as §1

HGGX39 = tested on: HGGX39 (paediatric high-grade glioma line)
Outline: as §1

HGGX6 = tested on: HGGX6 (H3.3 G34R paediatric high-grade glioma line)
Outline: as §1

HNSC = tested on: HNSC
Outline: as §1

SUDIPGIV = tested on: SUDIPGIV (diffuse intrinsic pontine glioma line)
Outline: as §1

SUDIPGVI = tested on: SUDIPGVI (diffuse intrinsic pontine glioma line)
Outline: as §1

SUDIPGXIII = tested on: SUDIPGXIII (diffuse intrinsic pontine glioma line)
Outline: as §1

Structure (SMILES) | growth inhibition (DIPGX29) | growth inhibition (DIPGX37) | growth inhibition (DIPGX7) | growth inhibition (DIPGX9) | growth inhibition (HGGX39) | growth inhibition (HGGX6) | growth inhibition (HNSC) | growth inhibition (SUDIPGIV) | growth inhibition (SUDIPGVI) | growth inhibition (SUDIPGXIII)
c1ccc2c(c1)CCCC2C1=NCCN1 (stereo not given) | 1.99% | 2.84% | 1.62% | 2.1% | 2.48% | 2.7% | 8.78% | 3.45% | 2.93% | 0.717%
NC1CCN(c2c(F)cc3c(=O)c(C(=O)O)cn(C4CC4)c3c2Cl)C1 (stereo not given) | 0.157% | -1.86% | 1.13% | 1.33% | 2.79% | -0.611% | 1.85% | -0.22% | 1.99% | -0.254%
COc1cc2nc(N3CCN(C(=O)C4CCCO4)CC3)nc(N)c2cc1OC (stereo not given) | 1.51% | -0.298% | 0.774% | 0.282% | 2.19% | -0.97% | 28% | 2.95% | -1.11% | -3.7%
CCc1c(Cl)c(O)c(Cl)c(O)c1C(=O)O[C@H]1[C@H](O)[C@H](OC)[C@H](OC/C2=C\C=C\C[C@H](O)/C(C)=C/[C@H](CC)[C@@H](O[C@@H]3OC(C)(C)[C@@H](OC(=O)C(C)C)[C@H](O)[C@@H]3O)/C(C)=C/C(C)=C/C[C@@H]([C@@H](C)O)OC2=O)O[C@@H]1C | 0.669% | 2.16% | 0.835% | -0.411% | 9.09% | 0.0636% | 11.6% | 3.19% | 2.46% | 0.498%
O.O.O.O.O=C([O-])CC(O)(CC(=O)[O-])C(=O)[O-].[Li+].[Li+].[Li+] | 1.75% | 1.97% | 1.43% | 0.467% | -0.0466% | -1.34% | 26.2% | 0.611% | 1.36% | -0.99%
COCCc1ccc(OCC(O)CNC(C)C)cc1 (stereo not given) | 0.745% | 0.102% | 1.22% | 2.73% | 2.04% | 1.92% | -0.726% | 0.382% | 2.97% | -0.552%
CCCCNC(=O)NS(=O)(=O)c1ccc(C)cc1 | -0.968% | 2.64% | -0.647% | 1.33% | 2.32% | -1.26% | 8.77% | 1.65% | 2.09% | -0.858%
CC(C)c1c(C(=O)Nc2ccccc2)c(-c2ccccc2)c(-c2ccc(F)cc2)n1CC[C@@H](O)C[C@@H](O)CC(=O)O | 16.8% | -10% | 21.8% | 7.54% | 42.1% | 23% | 65.6% | 32.1% | -0.629% | 39.2%
CC(=O)N[C@H]1[C@H]([C@H](O)[C@H](O)CO)OC(C(=O)O)=C[C@@H]1NC(=N)N | 1.23% | 2.89% | 2.14% | 1.62% | 1.17% | -2.7% | 7.75% | 1.46% | 2.82% | 2.15%
CNC1CCCN(c2c(F)cc3c(=O)c(C(=O)O)cn(C4CC4)c3c2OC)C1 (stereo not given) | -0.899% | 0.515% | -0.411% | 1.06% | 0.742% | 1.27% | -1.65% | -0.11% | -0.677% | 0.279%
CN1CCN(c2c(F)cc3c(=O)c(C(=O)O)cn4c3c2OCN4C)CC1 | 0.647% | 0.371% | 3.3% | 2.03% | 2.92% | 3.21% | 2.71% | 1.21% | 4.19% | -0.0388%
CN(C)CCCN1c2ccccc2Sc2ccc(C(F)(F)F)cc21 | 1.07% | 1.48% | 0.326% | 0.717% | 3.34% | 0.498% | -0.762% | 2.79% | 0.329% | -5.35%
CC(=O)Nc1ccccc1 | -2.81% | -0.334% | -1.79% | -2.39% | -2.41% | -0.159% | -3.95% | -0.657% | -5.47% | 0.153%
O=C(N[C@H](CO)[C@H](O)c1ccc([N+](=O)[O-])cc1)C(Cl)Cl | -0.766% | 2.12% | -0.167% | -0.0638% | 1.67% | -1.13% | 3.64% | -0.734% | 0.976% | -0.883%
O=c1c(-c2ccc(O)cc2)coc2cc(O)cc(O)c12 | 0.891% | 2.29% | 2.16% | 4.34% | 4.09% | 2.54% | 3.99% | -1.2% | 0.172% | -2.36%
CN1CCC(OC(c2ccccc2)c2ccccc2)CC1 | 1.96% | 3.9% | 1.96% | 0.713% | 4.23% | 2.61% | 2.96% | 1.77% | 3.73% | -1.75%
CC(C)(Oc1ccc(Cl)cc1)C(=O)O | -2.6% | 1.37% | -0.722% | -1.38% | 0.448% | -2.21% | 5.23% | 0.614% | -0.459% | -0.393%
CC(C)Cn1cnc2c(N)nc3ccccc3c21 | 0.9% | 3.11% | 0.885% | 0.567% | 1.26% | 2.84% | 0.687% | 0.0825% | 3.61% | 0.156%
COc1ccc(CC(C)NCC(O)c2ccc(O)c(NC=O)c2)cc1 (stereo not given) | -0.234% | -0.809% | 0.814% | 0.302% | 3.66% | 0.0101% | 6.49% | 0.93% | 1.33% | -1.79%
COc1ccc2cccc(CCNC(C)=O)c2c1 | -3.08% | -0.948% | -1.76% | -2.3% | -1.63% | -4.45% | -2.84% | -2.11% | -2.45% | -0.361%

Structure (SMILES) | growth inhibition (DIPGX29) | growth inhibition (DIPGX37) | growth inhibition (DIPGX7) | growth inhibition (DIPGX9) | growth inhibition (HGGX39) | growth inhibition (HGGX6) | growth inhibition (HNSC) | growth inhibition (SUDIPGIV) | growth inhibition (SUDIPGVI) | growth inhibition (SUDIPGXIII)
Nc1nc(=O)c2c([nH]1)NC[C@H](CNc1ccc(C(=O)N[C@@H](CCC(=O)O)C(=O)O)cc1)N2C=O | 1.44% | 1.17% | 2.14% | 0.677% | 1.92% | 0.872% | 35.4% | 2.82% | -2.53% | 0.25%
Cc1nccn1CC1CCc2c(c3ccccc3n2C)C1=O (stereo not given) | 2.17% and 0.0485% | 1.96% and -0.656% | 5.12% and 2.92% | 1.4% and -0.3% | 4.82% and 1.34% | 1.68% and -1.02% | 3.47% and -2.09% | -0.0678% and -2.33% | 2.21% and -0.977% | -0.102% and 0.0786%
Nc1ccc(C(=O)O)c(O)c1 | 0.612% | 1.18% | 0.982% | 0.745% | 1.12% | 1.72% | -0.259% | 0.343% | -1.22% | -1.06%
Cc1cc(=O)n(-c2ccccc2)n1C | -0.731% | -0.447% | -1.9% | 0.213% | -0.272% | -0.826% | -1.87% | 0.134% | 0.115% | 0.666%
C[C@@H](NCCCc1cccc(C(F)(F)F)c1)c1cccc2ccccc12 | 8.61% | 3.26% | 6.24% | 5.87% | 5.43% | 18.9% | 49.7% | 4.23% | -0.119% | 0.33%
CCC(=O)OCC(=O)[C@@]1(OC(=O)CC)[C@@H](C)C[C@H]2[C@@H]3CCC4=CC(=O)C=C[C@]4(C)[C@@]3(Cl)[C@@H](O)C[C@@]21C | 2.67% | -2.69% | 1.9% | 4.04% | 3.24% | 1.72% | 0.321% | -1.55% | -0.46% | 0.862%
N=C(N)NCCN1CCCCCCC1 | 1.99% | -0.0479% | 2.35% | 1.9% | 2.8% | 1.1% | 5.04% | 0.15% | 5% | -0.376%
CN(C)CC/C=C1/c2ccccc2Sc2ccc(Cl)cc21 | -0.186% | 0.387% | 0.793% | 0.131% | 0.989% | 2.17% | -1.13% | -1.17% | -0.358% | -1.03%
Clc1ccccc1CN1CCc2sccc2C1 | 1.5% | 3.08% | 2.39% | 2.4% | 4.15% | 0.755% | 1.29% | 0.722% | 3.23% | 1.33%
CN1CCC(=C2c3ccccc3CC(=O)c3sccc32)CC1 | -0.432% | 0.985% | -0.625% | 0.0911% | 0.272% | 2.44% | 1.53% | -1.24% | 0.438% | 0.861%
COc1ccccc1OCC(O)CO (stereo not given) | -3.06% | -1.42% | -2.23% | -0.66% | -1.85% | -0.626% | -6.5% | -1.52% | -1.52% | 1.23%
COc1ccc2cc1Oc1ccc(cc1)C[C@H]1c3c(cc4c(c3Oc3cc5c(cc3OC)CCN(C)[C@@H]5C2)OCO4)CCN1C | 1.78% | 2.93% | 1.55% | 1.36% | 3.95% | 0.797% | 3.27% | -0.21% | 3.68% | 1.63%
Cc1ccc(C(=O)c2cc(O)c(O)c([N+](=O)[O-])c2)cc1 | -4.7% | -1.02% | -1.81% | -2.4% | -1.44% | -3.36% | 0.397% | -4.56% | -2.71% | 1.37%
CCOc1cc(N)c(Cl)cc1C(=O)NCC1CN(Cc2ccc(F)cc2)CCO1 (stereo not given) | -0.0532% | 1.06% | 0.919% | 1.54% | 1.87% | 0.0657% | 1.23% | 0.346% | 1.9% | 1.85%
CC1(C)[C@@H](OC(=O)CCC(=O)O)CC[C@]2(C)[C@H]3C(=O)C=C4[C@@H]5C[C@@](C)(C(=O)O)CC[C@]5(C)CC[C@@]4(C)[C@]3(C)CC[C@@H]12 | -0.0896% | -1.93% | -0.476% | -0.36% | 1.22% | -0.666% | 0.455% | -0.927% | 2.1% | 0.0653%
CN1CCC(=C2c3ccccc3CCc3sccc32)CC1 | 2.69% | 1.01% | 1.97% | 2.15% | 7.57% | -1.66% | 1.57% | 3.73% | -0.736% | 1.69%
Nc1nc(F)nc2c1ncn2[C@@H]1O[C@H](COP(=O)(O)O)[C@@H](O)[C@@H]1O | 16.9% | 1.7% | 11.8% | 31.4% | 8.94% | -0.81% | 23.2% | 9.24% | -2.06% | 1.2%
c1ccc2[nH]c(-c3cscn3)nc2c1 | -1.25% | 0.956% | -0.782% | 0.56% | 0.84% | 1.32% | -1.65% | 0.977% | 1.13% | 0.000357%
O=C(C[S+]([O-])Cc1ccco1)NC/C=C\COc1cc(CN2CCCCC2)ccn1 (stereo not given) | -1.37% | -2.72% | 0.0817% | -0.604% | -0.28% | 0.0479% | -2.82% | -2.24% | -1.66% | -2.4%
CC(C)[C@H](N)C(=O)OCCOCn1cnc2c(=O)nc(N)[nH]c21 | 0.298% | 0.698% | -1.22% | 1.11% | 0.616% | 1.05% | -0.55% | -0.767% | 0.129% | 1.61%
